{"source": "PubChem BioAssay (NCATS)", "note": "Records with an inconclusive call do not appear. Values without a mark were called inactive. The call rests on the fitted dose curve; in most records, active means well fitted cell-killing curve with a large enough effect; inconclusive means small, poorly fitted or top-dose-only effect, or effect the other way; inactive means flat fitted curve, though single readings scatter. On the % scale 0 is the no-effect control and ±100 the full control effect."}
{"tested_on": "Tov112D", "test": "Primary qHTS to identify gynecologic anti-cancer compounds using libraries of approved drugs and bioactive compounds (AID 1345084); further: nearly all actives have a fitted effect of over 55% in size", "conditions": "Gynecologic cancer cell panel viability, ATPlite luminescence, 48 h; series mostly up to 57.5 µM; activity change, negative = cytotoxicity: at the top concentration", "how_it_was_run": "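48 h compound exposure at 37 C, 5% CO2; five-point qHTS. ATPlite luminescence readout of cell ATP.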"}
{"smiles": "C/C(=C\\CCC(C)(C)O)CCO[C@@H]1O[C@H](CO[C@@H]2O[C@@H](C)[C@H](O)[C@@H](O)[C@H]2O)[C@@H](O)[C@H](O)[C@H]1O", "activity change, negative = cytotoxicity": "-1.24% [at 25.3 µM]"}
{"smiles": "CC1(C)C=Cc2c(ccc3c2N=C2C(C)(C)[C@@H]4C[C@]56CCCN5C(=O)[C@@]4(C[C@]23O)NC6=O)O1", "activity change, negative = cytotoxicity": "5.44% [at 25.3 µM]"}
{"smiles": "C=C1CC23CC1CCC2C12OC(=O)C(C)(C(O)C(O)C1O)C2C3C(=O)O", "note": "(stereo unspecified)", "activity change, negative = cytotoxicity": "-0.601% [at 38.5 µM]"}
{"smiles": "C=CC(C)(O)CCC1C(C)(O)CCC2C(C)(C)CCCC21C", "note": "(stereo unspecified)", "activity change, negative = cytotoxicity": "8.86% [at 38.5 µM]"}
{"smiles": "CC1=CC(=O)CC(C)(C)[C@@]1(O)/C=C/C(C)O[C@@H]1O[C@H](CO)[C@@H](O)[C@H](O)[C@H]1O", "note": "(stereo partly specified)", "activity change, negative = cytotoxicity": "3% [at 25.3 µM]"}
{"smiles": "C=C(CCO)C(=O)OCC1OCC(OC(=O)C(=C)CCO[C@@H]2O[C@H](COC(=O)C(=C)CCO[C@@H]3O[C@H](CO)[C@@H](O)[C@H](O)[C@H]3O)[C@@H](O)[C@H](O)[C@H]2O)C(O)C1O", "note": "(stereo partly specified)", "activity change, negative = cytotoxicity": "-3.57% [at 25.3 µM]"}
